RAD54 branch: blocks human RAD54 Holliday junction branch migration; AID 602329; FAM/BHQ fluorescence; 0.14% of 360,000 active; inhibition, % at 10.4 µM; Q92698;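 active = mean normalized replicate activity at least 40 and at least half of replicates scoring 40 or more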;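 also: 0% = median of neutral control wells and 100% = median of positive control wells; inhibitors cause a drop in the FAM fluorescence signal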
dFosB activator: mouse delta FosB homodimer activation | P13346 | purified delta FosB, TAMRA-CDK5 oligo fluorescence polarization; percent of positive-control signal above neutral wells | activation, % at 25 µM | 0.99% of 340,000 active;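 active = mean activation above about 17%, with every replicate also reaching it, limit read from the data, passing the limit was not always enough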
Target sequence (P13346 whole entry, looked up): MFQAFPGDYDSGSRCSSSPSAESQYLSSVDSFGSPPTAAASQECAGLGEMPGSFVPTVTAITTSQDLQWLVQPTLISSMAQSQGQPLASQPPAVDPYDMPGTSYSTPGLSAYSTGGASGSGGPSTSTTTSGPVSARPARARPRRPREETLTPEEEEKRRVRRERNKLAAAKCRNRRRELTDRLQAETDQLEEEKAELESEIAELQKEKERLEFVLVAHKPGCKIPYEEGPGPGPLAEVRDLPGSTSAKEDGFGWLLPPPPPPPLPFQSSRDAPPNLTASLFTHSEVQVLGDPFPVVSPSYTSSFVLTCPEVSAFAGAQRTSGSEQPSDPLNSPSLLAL
MLL AF4-AF9 inh: blocks AF4 peptide binding to human AF9 | P42568 | AlphaScreen, biotin-AF4 peptide binding to FLAG-AF9 | inhibition, % at 10 µM | 0.47% of 350,000 active;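 active = every replicate reaching a set inhibition limit, whatever the replicate mean, cut at about 25% in these data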;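 also: 0% = plate neutral control median and 100% = total signal loss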
GSIS activator: primary screen for activators of insulin secretion dependent on glucose, INS-1E cells, GLuc reporter luminescence; INS-1E GLuc reporter insulin secretion, 2-3 h; activation, % at 16.6 µM; 0.61% of 370,000 active; AID 743287;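 active = lowest replicate activation of at least 40%, so every replicate reaches that level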;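 also: 0% = median of neutral control wells and 100% = median of IBMX positive control wells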
DENV2 CPE: DENV2-induced cell death inhibition. DENV2-infected cells, cytopathic effect rescue, plate reader. CPE inhibition, % at 9.99 µM. 1.7% of 350,000 active. AID 651640; in the data active = CPE inhibition above about 20%, passing the limit was not always enough; tested in BHK-21 cells;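 also: 0% = median of neutral control wells and 100% = median of positive control wells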
RAD52 inh: RAD52 (human) annealing inhibition; recombinant RAD52 DNA annealing, FRET fluorescence; inhibition, % at 18.7 µM; 0.46% of 360,000 active; AID 651710;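 active = every replicate showing at least 50% inhibition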
Numbers without * were called inactive; ? = inconclusive; · = no result given; ! = repeats disagree. Compounds with a hit are over-represented: about 3.1% of the library has one in this group of screens.

SMILES	RAD54 branch	dFosB activator	MLL AF4-AF9 inh	GSIS activator	DENV2 CPE	RAD52 inh
C[C@H](NC(=O)C[C@H]1CC[C@H]2[C@@H](COC[C@@H](O)CN2C(=O)Nc2ccccc2)O1)c1ccccc1	8	·	-2	6	-14	10
O=C(COC(=O)CNC(=O)c1ccc(Cl)cc1)Nc1ccc(Cl)cn1	-12	-2	-3	18	1	3
OC(COc1ccc(Cl)cc1Cl)Cn1ccnc1 (stereo unspecified)	-4	-8	1	3	42*	-19
C[C@@H]1CN([C@@H](C)CO)C(=O)c2cccc(NS(=O)(=O)c3cn(C)cn3)c2O[C@@H]1CN(C)S(=O)(=O)c1cccs1	-1	·	-4	20	5	-6
OC(c1ccccc1)(c1ccccc1)C1CCN(CCCOc2ccc(-c3ccc(F)cc3F)cc2)CC1	·	·	·	249*	16	-6
CC(C)OC(=O)N(C)C[C@@H]1OCc2cn(nn2)CCCC(=O)N([C@H](C)CO)C[C@@H]1C	-1	·	1	0	84*	2
O=C(OCc1ccccc1)N1CCC2CC1c1ccc(N3CCNCC3)cc12 (stereo unspecified)	11	·	14	-14	75*	-25
C[C@H]1CN([C@@H](C)CO)C(=O)c2cccc(NC(=O)Nc3ccc(F)cc3)c2O[C@@H]1CN(C)C(=O)Nc1ccc(C(F)(F)F)cc1	-8	·	-8	-32	57*	8
COc1ccc2c3c(n(C)c2c1)[C@H](CO)N(CC1CC1)CC31CN(Cc2ccc(F)cc2)C1	·	·	31*	-2	13	35
Cn1c(=N)n(CC(=O)c2ccc(F)cc2)c2ccccc21	-1	-12	0	-16	-6	-14
CCCCNc1c(-c2ccc(-c3cccc(Cl)c3)cc2)nc2ccc(Cl)cn12	1	1	-2	11	59*	-12
CC(C)NC(=O)N1[C@H](CO)[C@H](c2ccc(-c3ccc(F)cc3)cc2)[C@@H]1C#N	6	·	0	-8	35*	-18
CSc1nc(N)nc2c1ncn2CC(=O)NCc1ccc2c(c1)OCO2	-2	20*	-1	26	-15	2
O=C(c1cccc(F)c1)N1C[C@@H]2[C@H](c3ccccc31)[C@@H](CO)N2C(=O)C1CC1	-1	·	1	-3	55*	-5
C/C=C/Cn1c(N2CCCCCC2)nc2c1c(=O)[nH]c(=O)n2C	-3	0	·	62*	·	·
C#CCOCCOCCOCCNc1nc(N2CCN(C(=O)[C@H]([C@@H](C)CC)n3cc([C@@H](N)CO)nn3)CC2)nc(N2CCN(C(=O)[C@H](CCCCN)n3cc([C@@H](N)CO)nn3)CC2)n1	6	6	2	·	12	24
CC(C)(C)[S@@](=O)N1Cc2cc(C(=O)NC3CCCC3)nc(-c3cccc(Br)c3)c2[C@H]1CCO	·	·	1	-6	-5	-30
COc1ccc(S(=O)(=O)Nc2ccc3c(c2)C(=O)N([C@H](C)CO)C[C@H](C)[C@H](CN(C)Cc2ccncc2)O3)cc1	4	·	0	3	9	2
Cc1ccccc1S(=O)(=O)N1CC[C@@H]2[C@H]1c1cc(-c3cccc(F)c3)ccc1N(C)[C@H]2CO	10	·	·	12	22*	·
COc1ccc(-c2ccc(=O)n(CC(=O)Nc3ccc(C(=O)NC4CC4)cc3)n2)cc1OC	3	-5	·	·	·	·
CN1c2ccccc2N(C)C1(C)c1ccccc1	·	-5	49*	-8	7	-88
Cc1noc(C)c1S(=O)(=O)N(C)C[C@H]1Oc2ccc(NC(=O)Cc3cn(C)c4ccccc34)cc2C(=O)N([C@H](C)CO)C[C@@H]1C	·	·	·	2	·	·
Cc1ccc(S(=O)(=O)N2C[C@@H]3N[C@H](C2)[C@@H]3c2ccc(-c3cccc(C)c3)cc2)cc1	·	·	·	337	-5	·
O=C(C[C@H]1CC[C@@H](NC(=O)Nc2ccc3c(c2)OCO3)[C@H](CO)O1)NCc1ccccc1	-2	·	-3	-3	1	-5
O=C([C@H]1[C@H](CO)[C@H]2Cn3c(cccc3=O)[C@@H]1N2CC1CCCC1)N1CCOCC1	·	·	-1	11	23*	-2
SMILES	RAD54 branch	dFosB activator	MLL AF4-AF9 inh	GSIS activator	DENV2 CPE	RAD52 inh
Cc1ccc(S(=O)(=O)Nc2ccc(C(=O)NCCCn3ccnc3)cc2)cc1[N+](=O)[O-]	6	-4	-3	44*	5	-6
COCCNC(=O)C[C@@H]1CC[C@H](NS(=O)(=O)c2ccc(C)cc2)[C@@H](CO)O1	-6	·	-1	3	-2	-3
CCc1ccc(/C=C2\SC(=S)N(CCCC(=O)NCCCN3CCOCC3)C2=O)cc1	-3	·	4	41*	?	8
CCC(=O)N1CC2(C1)[C@@H](c1ccccc1)[C@H](CO)N2C(=O)c1cccnc1	·	·	-2	13	72*	-4
COc1ccc(NC(=O)N[C@H]2CC[C@@H](CCNC(=O)CCN3CCCCC3)O[C@@H]2CO)cc1	-11	·	-2	13	-1	-6
C[C@H]1CN([C@@H](C)CO)C(=O)c2cccc(NC(=O)CCCCCC(=O)Nc3ccccc3N)c2O[C@H]1CN(C)S(=O)(=O)c1ccc(Cl)cc1	·	·	-8	-28	17	4
C[C@H](CO)N1C[C@H](C)[C@H](CN(C)C(=O)Nc2ccc(C(F)(F)F)cc2)OCCCC[C@H](C)Oc2ccc(NS(C)(=O)=O)cc2C1=O	5	·	-3	-21	?	-27
Cc1ccc(S(=O)(=O)N(C)C[C@@H]2OCCCC[C@@H](C)Oc3ccc(NS(=O)(=O)c4ccc(F)cc4)cc3C(=O)N([C@@H](C)CO)C[C@H]2C)cc1	-26	·	0	-12	9	15
CCOc1ccc(C(=O)COC(=O)C2CCN(c3ccc(C(F)(F)F)cn3)CC2)cc1	-1	0	-1	-1	74*	-11
C[C@H]1CN([C@@H](C)CO)C(=O)Cc2cc(NC(=O)Nc3ccccc3)ccc2O[C@H]1CN(C)S(=O)(=O)c1cccs1	15	·	3	-17	33*	-32
CC(C)NC(=O)Nc1ccc2c(c1)C(=O)N([C@H](C)CO)C[C@@H](C)[C@H](CN(C)CC1CCCCC1)OCCCC[C@H](C)O2	10	·	2	15	0	-1
CCN(CC)C(=O)c1csc(Nc2cccc3ccccc23)n1	-12	-6	3	2	1	-5
Cc1ccc(S(=O)(=O)Nc2cccc3c2O[C@H](CN(C)C(=O)Nc2ccccc2)[C@@H](C)CN([C@@H](C)CO)C3=O)cc1	-8	·	-1	6	-8	-3
Cc1ccc(S(=O)(=O)N2C[C@@H](O)COC[C@H]3O[C@@H](CC(=O)NCCN4CCCCC4)CC[C@@H]32)cc1	-1	·	1	15	67*	2
O=C(Cc1cccc(NC(=O)C2CCN(C(=O)C3CCCC3)CC2)c1)Nc1cccc(C(=O)N2CCCCC2)c1	-4	-7	-1	1	43*	1
CC(C)NC(=O)N1[C@H](CO)[C@@H]2c3ccccc3N(C(=O)C3CC3)C[C@@H]21	-6	·	1	2	4	-2
CC1(C)OC(=O)C2=C(C[C@@H](C3CCCC3)O[C@H]2c2ccc(Cl)cc2)O1	·	·	0	23	2	-5

Screens: PubChem, Broad Institute
